Reference: PubChem BioAssay (EPA / NIEHS)
Records with an inconclusive call do not appear. Active and inactive are the calls of the source. How the source made its calls, unless noted: active means hit-call score of the fitted dose curve at least 0.9, where 1 is the maximum; inactive means score below 0.9.

Columns and labels:
[1] = ACEA_ER_80hr: ACEA Biosciences xCELLigence Real-Time Cell Analysis on Estrogen Receptor Agonism for Proliferation (AID 2282667; active means hit-call score of the fitted dose curve at least 0.9, where 1 is the maximum); conditions: T47D proliferation, impedance (xCELLigence), 80 h
In short: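 T-47D cells monitored by electrical impedance (xCELLigence) with compound present throughout; 80 h timepoint, positive-direction fitting versus DMSO. Eight-point 1:4 dilutions from 100 uM final, duplicate plates.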

[2] = ATG_CRE_CIS: Attagene CIS-FACTORIAL HepG2 Assay for human cAMP Responsive Element (CRE) binding protein 3 (AID 2282926); conditions: HepG2 CRE cis-reporter, Attagene multiplexed mRNA; actives raise or lower the signal
In short: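 Induced reporter mRNA from a CRE cis element, measured in HepG2 among many multiplexed units at 24 h. Detection used RT-PCR plus capillary electrophoresis of fluorescent fragments; DMSO served as negative control.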

[3] = biological target: CCAAT/enhancer-binding protein beta (Homo sapiens) (UniProt P17676); experiment: ATG_C_EBP_CIS: Attagene CIS-FACTORIAL HepG2 Assay for human CCAAT/Enhancer Binding Protein (C/EBP) beta (AID 2282927); conditions: HepG2 Attagene cis-factorial transcription factor reporter; actives raise or lower the signal
In short: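 RT-PCR/capillary electrophoresis fluorescence of reporter mRNA, 24 h post-dose, in HepG2 cells carrying transfected cis-promoter reporter units. Bidirectional curve fitting against DMSO baseline captures gain or loss of signal.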

[4] = ATG_CMV_CIS: Attagene CIS-FACTORIAL HepG2 Assay for human CMV (Internal Marker) (AID 2282928); conditions: HepG2 CMV promoter reporter, transcription factor profiling; actives raise or lower the signal;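 further: endpoint acts as a background internal control marker rather than a target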
In short: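 Readout: fluorescent reporter cDNA fragments separated by capillary electrophoresis after RT-PCR and HpaI cut. Cells: HepG2 carrying transfected cis-promoter reporter constructs, dosed 24 h. Endpoint serves as background internal-marker control, fit bidirectionally versus DMSO.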

[5] = ATG_DR4_LXR_CIS: Attagene CIS-FACTORIAL HepG2 Assay for human Liver X Receptor (LXR), DR4 submotif (AID 2282929); conditions: HepG2 Attagene DR4 cis-reporter, mRNA transcription; actives raise or lower the signal
In short: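 DR4 cis-reporter in HepG2, 24 h exposure. Detection: RT-PCR, 6-FAM labelling, CE fragment analysis. Endpoint fitted bidirectionally, DMSO = baseline.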

[6] = biological target: Aryl hydrocarbon receptor (Homo sapiens) (UniProt P35869); experiment: ATG_Ahr_CIS: Attagene CIS-FACTORIAL HepG2 Assay for human Aryl Hydrocarbon Receptor (Ahr) (AID 2282930); conditions: HepG2 AhR cis-factorial reporter transcription; actives raise or lower the signal
In short: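 HepG2 cells transiently transfected with cis-element-driven multiplexed reporter transcription units; endogenous transcription factor activity measured as reporter mRNA 24 h after dosing. RT-PCR, 6-FAM labelling, HpaI digestion, capillary electrophoresis; bidirectional fitting versus DMSO baseline.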

[7] = ATG_AP_1_CIS: Attagene CIS-FACTORIAL HepG2 Assay for human Activator Protein 1 (AP-1) (AID 2282931); conditions: HepG2 Attagene cis-factorial AP-1 reporter mRNA; actives raise or lower the signal
In short: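 Cis-regulated reporter units transiently expressed in HepG2 report endogenous transcription-factor activity. Signal: reporter mRNA at 24 h, via RT-PCR and fluorescent capillary electrophoresis. Endpoint derived by bidirectional fitting, DMSO as negative control.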

[8] = ATG_AP_2_CIS: Attagene CIS-FACTORIAL HepG2 Assay for human Activator Protein 2 (AP-2) (AID 2282932); conditions: HepG2 AP-2 cis-reporter, Attagene transcription factor profiling; actives raise or lower the signal
In short: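 Cells (HepG2) transfected with promoter-driven reporter constructs, treated 24 h. Total RNA reverse-transcribed, reporter cDNA PCR-amplified, FAM-labelled by primer extension, digested, resolved by capillary electrophoresis. Activity fitted both directions versus DMSO.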

[9] = ATG_BRE_CIS: Attagene CIS-FACTORIAL HepG2 Assay for human Bone Morphogenetic Protein (BMP) Response Element (BRE) (AID 2282933); conditions: HepG2 BMP response element reporter, Attagene transcription factor profiling; actives raise or lower the signal
In short: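 Gain- or loss-of-signal was derived by bidirectional fitting against DMSO controls. The signal came from reporter mRNA, measured by RT-PCR and capillary electrophoresis, in HepG2 cells transiently carrying multiple reporter units and dosed for 24 h.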

[10] = biological target: Retinoic acid receptor alpha (Homo sapiens) (UniProt P10276); experiment: ATG_DR5_RAR_CIS: Attagene CIS-FACTORIAL HepG2 Assay for human Retinoic Acid Receptor Alpha (RARE), DR5 submotif (AID 2282934); conditions: HepG2 Attagene cis-factorial RARE DR5 reporter, mRNA; actives raise or lower the signal;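 on AC50: reporter responds to endogenous RAR alpha beta and gamma in HepG2 not RARA alone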
In short: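 HepG2 cells transiently transfected with multiplexed reporter units under cis (DR5 RARE) promoters, so endogenous transcription factor activity is measured. After 24 h compound exposure, reporter mRNA is quantified by RT-PCR with fluorescent labelling and capillary electrophoresis; bidirectional fitting versus DMSO.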

[11] = biological target: Transcription factor E2F1 (Homo sapiens) (UniProt Q01094); experiment: ATG_E2F_CIS: Attagene CIS-FACTORIAL HepG2 Assay for human E2F Transcription Factor 1 (AID 2282935); conditions: HepG2 Attagene cis-reporter, E2F reporter RNA transcripts; actives raise or lower the signal
In short: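 First, HepG2 cells were transfected with reporter transcription units. Next, they were dosed for 24 h. Then RNA was isolated, converted to cDNA, PCR-amplified, FAM-labeled, HpaI-digested and analyzed by capillary electrophoresis.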

[12] = ATG_E_Box_CIS: Attagene CIS-FACTORIAL HepG2 Assay for human Enhancer Box (E-box) (AID 2282936); conditions: HepG2 E-box cis-reporter transcription, actives raise or lower the signal
In short: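 Endogenous transcription factor activity was sensed in human HepG2 liver cells through transfected cis-promoter reporter units. After 24 h of dosing, total RNA was reverse-transcribed and reporter cDNA resolved by capillary electrophoresis.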

[13] = ATG_M_61_CIS: Attagene CIS-FACTORIAL HepG2 Assay for M61 Transcription Factor (Internal Marker) (AID 2282937); conditions: HepG2 Attagene CIS-FACTORIAL M61 internal marker reporter; actives raise or lower the signal
In short: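 Background-control endpoint: HepG2 cells with cis-regulated reporter constructs, 24 h exposure, reporter mRNA detected via fluorescent primer extension and capillary electrophoresis; values from bidirectional fitting with DMSO baseline.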

[14] = ATG_EGR_CIS: Attagene CIS-FACTORIAL HepG2 Assay for human Early Growth Response 1 (EGR1) (AID 2282938); conditions: HepG2 Attagene CIS-FACTORIAL EGR reporter mRNA; actives raise or lower the signal
In short: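 Endpoint derived by bidirectional fitting versus DMSO vehicle. Method: cis-promoter reporter units transfected into HepG2, 24 h dosing, RNA isolation, RT-PCR with 6-FAM primer extension and HpaI digestion, then capillary electrophoresis fluorescence detection.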

[15] = ATG_M_19_CIS: Attagene CIS-FACTORIAL HepG2 Assay for M19 Transcription Factor (Internal Marker) (AID 2282939); conditions: HepG2 Attagene CIS-FACTORIAL M19 internal marker reporter; actives raise or lower the signal
In short: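 Following a 24 h exposure, RNA from transfected HepG2 cells was reverse-transcribed, PCR-amplified with reporter-specific primers, end-labelled with 6-FAM and HpaI-digested before capillary separation. Values represent gain or loss versus DMSO.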

[16] = ATG_ERE_CIS: Attagene CIS-FACTORIAL HepG2 Assay for Estrogen Response Element (ERE) (AID 2282940); conditions: HepG2 ERE cis-reporter, Attagene RNA transcript; actives raise or lower the signal
In short: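 HepG2, transient cis-reporter units, 24 h exposure. RNA isolated, oligo(dT) RT, reporter-specific PCR, FAM extension, HpaI cut, CE detection. Gain/loss-of-signal vs DMSO.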

[17] = ATG_Ets_CIS: Attagene CIS-FACTORIAL HepG2 Assay for human Erythroblast Transformation Specific (ETS) (AID 2282941); conditions: HepG2 ETS cis-reporter transcription, actives raise or lower the signal
In short: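 RT-PCR/capillary electrophoresis fluorescence read-out of reporter mRNA; HepG2 transient multi-reporter transfection; 24 h compound exposure; gain or loss of signal fitted bidirectionally relative to DMSO.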

[18] = ATG_FoxO_CIS: Attagene CIS-FACTORIAL HepG2 Assay for human Forkhead box O (FoxO) (AID 2282943); conditions: HepG2 Attagene cis-reporter, FoxO element, mRNA; actives raise or lower the signal
In short: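 HepG2 cells transiently transfected with cis-promoter-driven multiple reporter transcription units; 24 h after chemical dosing, reporter mRNA quantified by RT-PCR, fluorescent primer extension, HpaI digestion and capillary electrophoresis. Bidirectional fitting versus DMSO baseline.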

[19] = ATG_GATA_CIS: Attagene CIS-FACTORIAL HepG2 Assay for human GATA Binding Protein (AID 2282944); conditions: HepG2 GATA cis-element reporter, Attagene multiplex mRNA; actives raise or lower the signal
In short: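 DMSO serves as negative control and baseline for bidirectional fitting of reporter mRNA changes. HepG2 cells bearing transiently transfected cis-promoter reporters were exposed 24 h; transcripts detected via RT-PCR and capillary electrophoresis.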

[20] = biological target: Hepatocyte nuclear factor 3-beta (Homo sapiens) (UniProt Q9Y261); experiment: ATG_FoxA2_CIS: Attagene CIS-FACTORIAL HepG2 Assay for human Forkhead box A2 (FOXA2) (AID 2282942); conditions: HepG2 cis-reporter transcription factor activity, 24 h; actives raise or lower the signal
In short: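 Measured: reporter mRNA induction or loss in HepG2 transiently carrying multiple cis-regulated reporter units, 24 h after dosing. Quantified by RT-PCR plus capillary electrophoresis, normalised to DMSO.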

Measured: AC50

Chain of Aryl hydrocarbon receptor (Homo sapiens) (P35869 whole entry, looked up): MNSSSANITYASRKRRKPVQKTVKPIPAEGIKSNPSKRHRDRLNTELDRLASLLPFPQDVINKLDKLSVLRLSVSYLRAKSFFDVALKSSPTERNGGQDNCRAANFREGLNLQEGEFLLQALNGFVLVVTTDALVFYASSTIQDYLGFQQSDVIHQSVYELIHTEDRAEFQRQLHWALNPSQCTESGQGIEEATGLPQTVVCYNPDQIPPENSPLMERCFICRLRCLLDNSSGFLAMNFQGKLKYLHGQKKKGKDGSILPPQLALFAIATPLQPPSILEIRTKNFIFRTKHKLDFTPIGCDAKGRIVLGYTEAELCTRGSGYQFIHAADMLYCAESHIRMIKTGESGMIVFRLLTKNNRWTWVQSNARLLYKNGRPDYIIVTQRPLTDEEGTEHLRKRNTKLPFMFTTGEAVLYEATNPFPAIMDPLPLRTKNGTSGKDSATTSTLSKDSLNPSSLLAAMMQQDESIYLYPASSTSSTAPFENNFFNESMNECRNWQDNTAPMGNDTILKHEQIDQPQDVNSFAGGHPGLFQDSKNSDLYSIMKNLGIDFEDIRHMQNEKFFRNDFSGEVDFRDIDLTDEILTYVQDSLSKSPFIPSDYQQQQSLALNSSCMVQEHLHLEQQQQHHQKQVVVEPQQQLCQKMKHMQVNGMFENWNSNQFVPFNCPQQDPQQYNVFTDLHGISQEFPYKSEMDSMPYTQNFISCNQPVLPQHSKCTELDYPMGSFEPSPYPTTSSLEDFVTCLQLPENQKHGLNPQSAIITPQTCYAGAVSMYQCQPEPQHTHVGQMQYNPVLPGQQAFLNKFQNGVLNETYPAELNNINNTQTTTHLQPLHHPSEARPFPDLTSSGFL
Chain of CCAAT/enhancer-binding protein beta (Homo sapiens) (P17676 whole entry, looked up): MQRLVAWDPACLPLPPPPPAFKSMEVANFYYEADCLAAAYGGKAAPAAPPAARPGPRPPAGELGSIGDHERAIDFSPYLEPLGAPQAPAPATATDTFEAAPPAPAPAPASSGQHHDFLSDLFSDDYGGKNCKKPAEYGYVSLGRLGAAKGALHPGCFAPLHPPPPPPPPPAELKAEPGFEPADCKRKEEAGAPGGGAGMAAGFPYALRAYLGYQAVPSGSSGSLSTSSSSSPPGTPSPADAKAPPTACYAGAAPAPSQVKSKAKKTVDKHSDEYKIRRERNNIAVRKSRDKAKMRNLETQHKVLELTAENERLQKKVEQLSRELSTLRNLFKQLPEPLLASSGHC
Chain of Retinoic acid receptor alpha (Homo sapiens) (P10276 whole entry, looked up): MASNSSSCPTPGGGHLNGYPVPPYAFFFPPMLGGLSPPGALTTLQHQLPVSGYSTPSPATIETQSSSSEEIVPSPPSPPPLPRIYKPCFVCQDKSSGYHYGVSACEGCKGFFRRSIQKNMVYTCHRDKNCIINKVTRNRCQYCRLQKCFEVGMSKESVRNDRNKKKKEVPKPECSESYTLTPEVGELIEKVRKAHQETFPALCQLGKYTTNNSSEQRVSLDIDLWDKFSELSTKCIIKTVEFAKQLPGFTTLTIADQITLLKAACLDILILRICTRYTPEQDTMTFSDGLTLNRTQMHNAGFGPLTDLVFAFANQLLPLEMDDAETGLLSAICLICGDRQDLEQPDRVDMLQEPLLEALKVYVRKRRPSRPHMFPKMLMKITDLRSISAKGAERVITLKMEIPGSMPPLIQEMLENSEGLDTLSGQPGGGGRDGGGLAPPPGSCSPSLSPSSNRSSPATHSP
Chain of Hepatocyte nuclear factor 3-beta (Homo sapiens) (Q9Y261 whole entry, looked up): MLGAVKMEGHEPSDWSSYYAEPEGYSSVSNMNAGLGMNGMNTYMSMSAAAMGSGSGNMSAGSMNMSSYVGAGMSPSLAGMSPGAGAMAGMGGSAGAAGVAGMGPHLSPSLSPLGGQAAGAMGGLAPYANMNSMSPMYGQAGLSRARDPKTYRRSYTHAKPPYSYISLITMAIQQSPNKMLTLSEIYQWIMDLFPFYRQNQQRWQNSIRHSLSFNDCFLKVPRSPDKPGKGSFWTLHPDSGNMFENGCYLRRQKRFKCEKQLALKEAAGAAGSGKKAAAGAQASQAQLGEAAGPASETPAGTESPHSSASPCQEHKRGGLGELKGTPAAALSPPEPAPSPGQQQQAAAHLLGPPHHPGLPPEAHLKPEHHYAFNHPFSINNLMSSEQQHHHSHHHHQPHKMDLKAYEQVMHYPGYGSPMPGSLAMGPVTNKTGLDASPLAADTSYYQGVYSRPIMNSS
Chain of Transcription factor E2F1 (Homo sapiens) (Q01094 whole entry, looked up): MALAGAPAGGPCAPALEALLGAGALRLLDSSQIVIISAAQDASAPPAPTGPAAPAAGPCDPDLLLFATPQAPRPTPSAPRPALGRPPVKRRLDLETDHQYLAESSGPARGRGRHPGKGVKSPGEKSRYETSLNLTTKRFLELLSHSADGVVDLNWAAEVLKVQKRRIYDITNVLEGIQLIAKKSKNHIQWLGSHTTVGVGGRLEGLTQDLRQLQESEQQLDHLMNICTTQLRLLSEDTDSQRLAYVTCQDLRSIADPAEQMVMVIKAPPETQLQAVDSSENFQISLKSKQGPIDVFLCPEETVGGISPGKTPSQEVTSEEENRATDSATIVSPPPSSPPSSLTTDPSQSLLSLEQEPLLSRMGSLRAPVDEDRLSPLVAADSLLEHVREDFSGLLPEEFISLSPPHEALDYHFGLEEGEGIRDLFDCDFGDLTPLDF

OCC1CCCO1 (configuration not stated)
not listed: [20]
inactive: all other assays above

C=CC(=O)OCC(F)(F)C(F)(F)C(F)(F)C(F)(F)C(F)(F)C(F)(F)C(F)(F)C(F)F
active: [5] 232000 nM | [10] 36900 nM
not listed: [16]
inactive: all other assays above

O=C(O)C(F)(F)C(F)(F)C(F)(F)C(=O)O
inactive: all assays above

F[Si-2](F)(F)(F)(F)F
not listed: [20]
inactive: all other assays above

CCN=C1C=CC(=C(c2ccc(N(CC)CC)cc2)c2ccc(N(CC)CC)cc2)c2ccccc21
active: [2] 1170 nM | [3] 33.4 nM | [4] 905 nM | [5] 655 nM | [6] 48.2 nM | [7] 191 nM | [8] 3680 nM | [9] 68.8 nM | [12] 2010 nM | [14] 780 nM
inactive: all other assays above

O=S(=O)(O)CCC(F)(F)C(F)(F)C(F)(F)C(F)(F)C(F)(F)C(F)(F)C(F)(F)C(F)(F)F
inactive: all assays above

O=C(O)C(F)(F)C(F)(F)C(F)(F)OC(F)(C(F)(F)F)C(F)(F)F
active: [5] 238000 nM
inactive: all other assays above
